JMJD2A Tudor inh: blocks the human JMJD2A Tudor domain. O75164. AlphaScreen JMJD2A-Tudor / H3K4me3 peptide binding. Potency, µM (doses to about 114 µM), most hits filed as inhibitors. actives 4.4% (n = 390,000). AID 504339; further: nearly all actives have a fitted effect of over 50% in size
BAZ2B inh: blocks human BAZ2B. Q9UIF8. AlphaScreen BAZ2B-H3K14Ac peptide displacement. Potency, µM (titrated, usually from 114 µM), most hits filed as inhibitors. actives 4.4% (n = 360,000); further: nearly all actives have a fitted effect of over 60% in size
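Protein-peptide AlphaScreen: BAZ2B 50 nM, b-H3K14Ac 50 nM, 1x PBS pH 7.4 + 0.01% Tween-20. Preincubation 30 min RT; cpd 30 min RT (top 110 uM); beads 20 min RT, light-protected.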
PI5P4Ka inh: inhibitors of human PI5P4K alpha | actives 1.2% (n = 330,000) | max response, % | AID 652105 | P48426 | PI5P4Kalpha enzyme, ADP-Glo luminescence, 60 min; stronger effect = lower value; active means max response of -50% or lower; inconclusive means between -30% and -50%; inactive means -30% or higher; further: value at the top dose of about 77 µM
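Human PI5P4Kalpha with substrate in 0.038 M HEPES pH 7.4, 0.28 mM EGTA, 0.1% CHAPS, 5% DMSO; reaction started with 5 microM ATP (final), 60 min at room temperature. ADP formed read by ADP-Glo luminescence.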
HP1b binding inh: blocks HP1-beta chromodomain binding to methylated histone tails; P83916; AlphaScreen HP1-beta / biotin-H3K9me3 peptide binding; Potency, µM (series often up to 114 µM), usual class: inhibitors; actives 0.56% (n = 390,000); further: nearly all actives have a fitted effect of over 70% in size
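Compound inhibition of the preformed complex between 50 nM HP1-beta and 50 nM biotinylated H3K9me3 peptide was read by AlphaScreen. Buffer was PBS pH 7.4 with 0.01% Tween-20. Incubations ran 30 min at room temperature, with 10 ug/mL donor/acceptor beads.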
PLK1 PBD block: PLK1 (human) polo-box domain binding inhibition; actives 2.8% (n = 360,000); Plk1 PBD binding of FITC phosphopeptide, fluorescence polarization; Potency, µM, actives largely listed as inhibitors; P53350; further: series mostly up to about 57 µM; nearly all actives have a fitted effect of over 65% in size
Target sequence (P53350 whole entry, looked up, the tested form may be a part): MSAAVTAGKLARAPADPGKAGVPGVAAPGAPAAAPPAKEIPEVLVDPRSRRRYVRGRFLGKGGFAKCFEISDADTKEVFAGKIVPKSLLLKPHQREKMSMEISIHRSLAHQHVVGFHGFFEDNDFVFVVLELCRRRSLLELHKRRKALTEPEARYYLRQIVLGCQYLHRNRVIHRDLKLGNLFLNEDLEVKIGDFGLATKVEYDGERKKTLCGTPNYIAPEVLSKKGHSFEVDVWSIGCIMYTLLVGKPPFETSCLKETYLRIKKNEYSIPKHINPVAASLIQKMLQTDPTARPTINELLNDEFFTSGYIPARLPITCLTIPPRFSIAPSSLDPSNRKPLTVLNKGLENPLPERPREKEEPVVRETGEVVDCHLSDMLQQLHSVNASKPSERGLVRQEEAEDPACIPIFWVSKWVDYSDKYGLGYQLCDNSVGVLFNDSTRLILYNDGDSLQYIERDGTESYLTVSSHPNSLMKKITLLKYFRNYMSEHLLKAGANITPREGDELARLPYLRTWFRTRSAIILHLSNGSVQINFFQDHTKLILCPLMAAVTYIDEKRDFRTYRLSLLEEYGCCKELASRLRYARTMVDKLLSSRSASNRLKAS
GCN5L2 inh: GCN5L2 (KAT2A) acetyltransferase inhibition. Q92830. GCN5L2 HAT assay, ThioGlo1 CoA-SH fluorescence. Potency, µM (series often up to 58.9 µM), most hits filed as inhibitors. actives 0.21% (n = 390,000). AID 504327
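Preincubate 20nM GCN5L2 with compound 15 min, RT → add 50uM ThioGlo1 + 75uM H3(1-25) + 70uM acetyl-CoA → read fluorescence 0 and 20 min. Primary qHTS; fluorescent artifacts likely.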
TbPYK inh: Trypanosoma brucei pyruvate kinase inhibition, cherry-pick confirmation. AID 720569. shares compounds with PLK1 PBD block. Potency, µM (titrated, usually from 76.9 µM), actives largely listed as inhibitors. actives 67% (n = 890). recombinant TbPYK, Kinase-Glo ATP luminescence; further: nearly all actives have a fitted effect of over 70% in size
TbPYK ADP-Glo: TbPYK inhibition, orthogonal confirmation. shares compounds with PLK1 PBD block. recombinant TbPYK, ADP-Glo luminescence, 60 min. Potency, µM (top dose mostly 76.9 µM), most hits filed as inhibitors. actives 62% (n = 890); further: nearly all actives have a fitted effect of over 75% in size
Each line names hits and unclear results; the compound was inactive in the other large screens (follow-up assays come after a bar, where shown). Rows were chosen to be rich in hits. Some 7% of all compounds tested hit in one or more screens of this group. Unless noted, the call rests on the fitted dose curve; in most records, active means well fitted curve in the direction sought with a large enough effect; inconclusive means small, poorly fitted or top-dose-only effect, or another doubt; inactive means no such curve, though single readings can be large; an effect the other way counts as inactive or inconclusive.

COc1ccc(Cn2c(O)c(/C=N/NC(=O)c3ccncc3)c(=O)[nH]c2=O)cc1	JMJD2A Tudor inh inconclusive, BAZ2B inh inconclusive, PI5P4Ka inh inconclusive
CN1CCN(C(=S)c2ccc([N+](=O)[O-])cc2)CC1	JMJD2A Tudor inh inconclusive, HP1b binding inh inconclusive, PLK1 PBD block 5.32µM | TbPYK inh 5.01µM | TbPYK ADP-Glo 12.6µM
CC1=NNC(=O)C1Br (stereo unspecified)	JMJD2A Tudor inh 89.1µM, HP1b binding inh 14.1µM, PLK1 PBD block 9.47µM (no result: BAZ2B inh, GCN5L2 inh) | TbPYK inh 3.16µM | TbPYK ADP-Glo 5.01µM
O=C1NC(=S)NC(=O)C1=Cc1cccn1-c1ccc(O)cc1	JMJD2A Tudor inh 25.1µM, PI5P4Ka inh -83.7, HP1b binding inh inconclusive, PLK1 PBD block 2.38µM, GCN5L2 inh inconclusive | TbPYK inh 7.08µM | TbPYK ADP-Glo 15.8µM
C=C1Nc2ccccc2C(=O)N1c1ccccc1C	none (no result: JMJD2A Tudor inh, BAZ2B inh, PI5P4Ka inh, HP1b binding inh, PLK1 PBD block)
C=C1[C@@H](O)C2C=CC[C@H](C)C(=O)[C@@](C)(O)C=C[C@@H](OC(C)=O)[C@@]23C(=O)N[C@H](Cc2ccccc2)[C@@H]3[C@@H]1C (stereo partly specified)	none (no result: JMJD2A Tudor inh, BAZ2B inh, PI5P4Ka inh, HP1b binding inh, PLK1 PBD block)
COc1ccc(NC(=O)c2c(C)nn(Cc3ccccc3Cl)c2Cl)cc1Cl	none
COc1ccc(S(=O)(=O)N(C)C[C@H]2OCCCC[C@@H](C)Oc3ccc(N(C)C)cc3C(=O)N([C@H](C)CO)C[C@@H]2C)cc1	none (no result: JMJD2A Tudor inh, BAZ2B inh, HP1b binding inh, GCN5L2 inh) | TbPYK inh 2.51µM | TbPYK ADP-Glo 6.31µM
C/C(O)=C(/C#N)C(=O)Nc1cc(Br)ccc1Br	none (no result: JMJD2A Tudor inh, BAZ2B inh, PI5P4Ka inh, HP1b binding inh, PLK1 PBD block)
CCOC(=O)N1CCC(NC(=O)c2ccc3c(c2)N(Cc2cccc(C)c2)C(=O)c2ccccc2S3(=O)=O)CC1	none (no result: PI5P4Ka inh, PLK1 PBD block)
Cc1cccc2c1=NC(=O)/C(=C/c1c(O)[nH]c(=O)[nH]c1=O)C=2	BAZ2B inh inconclusive, PI5P4Ka inh -54.0, PLK1 PBD block 7.52µM | TbPYK inh 25.1µM | TbPYK ADP-Glo inconclusive
O=C(N/N=C/c1c(O)n(CCc2ccc(F)cc2)c(=O)[nH]c1=O)c1ccccc1	JMJD2A Tudor inh inconclusive
Cc1c(C=C2C(=O)N(C)C(=O)N(C)C2=O)c(=O)n(-c2ccccc2)n1C	PLK1 PBD block inconclusive
Cc1ccc(/C=C2\C(=O)NC(=S)N(c3ccccc3F)C2=O)s1	JMJD2A Tudor inh 70.8µM, BAZ2B inh 50.1µM, PI5P4Ka inh -110.5, HP1b binding inh inconclusive, PLK1 PBD block 1.19µM | TbPYK inh 7.94µM | TbPYK ADP-Glo 11.2µM
CCOc1cc(OP(=S)(OC)OC)nc(CC)n1	none (no result: JMJD2A Tudor inh, BAZ2B inh, PI5P4Ka inh, HP1b binding inh, PLK1 PBD block)
CN1C(=O)C(=Cc2ccccc2OS(=O)(=O)c2ccccc2)C(=O)N(C)C1=O	BAZ2B inh inconclusive, PLK1 PBD block 5.32µM | TbPYK inh 20µM | TbPYK ADP-Glo inconclusive
CCCCCCC(=O)N/N=C/c1c(O)n(CCc2ccccc2)c(=O)[nH]c1=O	PI5P4Ka inh inconclusive
O=C1NC(=O)C(=Cc2ccc(N3CCN(C(=O)c4ccccc4)CC3)c([N+](=O)[O-])c2)C(=O)N1	JMJD2A Tudor inh 39.8µM, BAZ2B inh inconclusive, PI5P4Ka inh -61.9, HP1b binding inh inconclusive, PLK1 PBD block 6.7µM | TbPYK inh 31.6µM | TbPYK ADP-Glo 35.5µM
CC1CN(C(=O)c2ccc(S(=O)(=O)Nc3ccccc3F)cc2)CC(C)O1 (stereo unspecified)	none
Cc1ccc(/C=C2\C(=O)NC(=S)N(c3ccc(F)cc3)C2=O)s1	BAZ2B inh 44.7µM, PI5P4Ka inh -82.5, PLK1 PBD block 1.34µM | TbPYK inh 12.6µM | TbPYK ADP-Glo inconclusive
O=C1NC(=O)N(c2ccc3c(c2)OCO3)C(=O)/C1=C\c1ccc(-c2ccccc2C(=O)O)o1	JMJD2A Tudor inh 31.6µM, BAZ2B inh 79.4µM, PI5P4Ka inh -51.8, HP1b binding inh inconclusive, PLK1 PBD block 2.99µM | TbPYK inh 12.6µM | TbPYK ADP-Glo inconclusive

Assay outcomes as filed in PubChem.
